In PubChem BioAssay (NCATS):
Inconclusive results are not listed. Calls of active or inactive are those of the source. Unless noted, the call rests on the fitted dose curve; in most records, active means well fitted curve in the direction sought with a large enough effect; inconclusive means small, poorly fitted or top-dose-only effect, or another doubt; inactive means no such curve, though single readings can be large; an effect the other way counts as inactive or inconclusive.

Tests used:
[1] = Cell Viability - LYMP2-001 (AID 921);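 further: series mostly up to about 92 µM; 0% = DMSO only and full inhibition = tetraoctylammonium bromide control wells; nearly all actives have a fitted effect of over 70% in size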
Summary of the method: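 A lymphoblastoid cell line of human origin was treated with library compounds across a concentration series for 24 hours, and viable cell number was estimated from ATP-driven luciferase light output. Hill modeling gave AC50.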

[2] = MultiTox-Fluor Cytotoxicity Assay - LYMP1-001 - Dead Cells (AID 946)
Summary of the method: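 Cytotoxicity as increased dead-cell protease fluorescence (bis-AAF-R110, 485/520 nm), read 60 min after MultiTox-Fluor reagent. Human lymphoblastoid line exposed 16 h; Hill-fitted AC50, with DMSO as 0% and 15 uM tetraoctylammonium bromide as 100%.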

[3] = MultiTox-Fluor Cytotoxicity Assay - LYMP1-001 - Live Cells (AID 947);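 further: 0% = DMSO only and full inhibition = tetraoctylammonium bromide control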
[4] = Cell Viability - LYMP1-002 - Assay at 16 hr (AID 948);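 further: 0% = DMSO alone and full effect = 92 µM tetraoctylammonium bromide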
Summary of the method: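 In this qHTS, lymphoblastoid LYMP1-002 cells (human) receive compounds for 16 hr at 37 C. Viability is taken from CellTiter-Glo ATP luminescence, and AC50 derives from standard Hill fits.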

[5] = MultiTox-Fluor Cytotoxicity Assay - LYMP1-002 - Live Cells (AID 955);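 further: cells exposed to compound for 16 hours; on the % scale 0 is the no-effect control and ±100 the full control effect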
Summary of the method: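 Cytotoxicity in the human lymphoblastoid line LYMP1-002 is measured as loss of live-cell protease activity after 16 h treatment in complete culture medium. AC50 is derived from Hill-equation fits of qHTS concentration-response data.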

[6] = MultiTox-Fluor Cytotoxicity Assay - LYMP1-002 - Dead Cells (AID 960); further: nearly all actives have a fitted effect of over 60% in size
Summary of the method: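 Acute cytotoxicity in a human lymphoblastoid line is scored as rising dead-cell protease signal after 16 hr exposure at 37 C, measured fluorometrically (485/520).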

[7] = MultiTox-Fluor Cytotoxicity Assay - LYMP1-003 - Dead Cells (AID 961); further: nearly all actives have a fitted effect of over 70% in size
Summary of the method: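 Dead-cell protease release, detected as bis-AAF-R110 fluorescence at 485/520 nm, was measured in LYMP1-003 cells after 16 h compound treatment at 37 C. AC50 values came from Hill-modeled qHTS curves normalized to DMSO (0%) and 15 uM tetraoctylammonium bromide (100%).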

[8] = MultiTox-Fluor Cytotoxicity Assay - LYMP1-003 - Live Cells (AID 962);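 further: cells exposed to compound for 16 hours at 37 °C; 0% = DMSO only and full loss = 92 µM tetraoctylammonium bromide; cytotoxic hits lower the live-cell protease signal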
Summary of the method: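 Cells plated at 2500 per well and incubated 5 hr; compounds added and incubated 16 hr at 37 C; MultiTox-Fluor reagent added for 60 min at room temperature; fluorescence of liberated AFC measured at 405/510 nm.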

[9] = Cell Viability - LYMP1-003 - Assay at 24 hr (AID 963);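 further: plate controls were DMSO only for no effect and tetraoctylammonium bromide positive control for full effect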
Summary of the method: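 Acute toxicity in LYMP1-003 lymphoblastoid cells: 24 hr compound treatment at 37 C, ATP measured with CellTiter-Glo after 30 min at room temperature. AC50 derived by fitting the Hill equation to qHTS titrations.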

[10] = Cell Viability - LYMP1-003 - Assay at 40 hr (AID 964); further: series mostly up to about 92 µM; on the % scale 0 is the no-effect control and ±100 the full control effect; nearly all actives have a fitted effect of over 60% in size
Summary of the method: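 This qHTS cytotoxicity screen treats human lymphoblastoid cells (LYMP1-003) with compounds for 40 hr and quantifies cellular ATP via luciferase luminescence.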

[11] = Cell Viability - LYMP2-003 (AID 965);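 further: cells exposed to compounds for 24 h before reading; 0% = DMSO only and full effect = 92 µM tetraoctylammonium bromide; nearly all actives have a fitted effect of over 50% in size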
Summary of the method: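 qHTS, human lymphoblastoid line, 2500 cells/well, complete medium. 24 h drug, 37 C. ATP-based luminescent readout; Hill-fit AC50.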

[12] = Cell Viability - LYMP2-004 (AID 966);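 further: plate controls were DMSO only for no effect and tetraoctylammonium bromide control for full effect; nearly all actives have a fitted effect of over 65% in size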
Summary of the method: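 Acute toxicity is scored as a concentration-dependent drop in intracellular ATP, quantified by luciferase luminescence, in human lymphoblastoid cells exposed to compound for 24 hr. AC50 derives from Hill-equation modelling.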

[13] = Cell Viability - LYMP2-005 (AID 967);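 further: series mostly up to about 92 µM; plate controls were DMSO only for no effect and 92 µM tetraoctylammonium bromide control for full effect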
Summary of the method: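 Luciferase-based ATP quantitation served as the viability measure in human lymphoblastoid LYMP2-005 cells exposed to test compounds for 24 h at 37 C in complete culture medium. Potency (AC50) was obtained by fitting concentration-response curves with the Hill equation.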

[14] = Cell Viability - LYMP2-009 (AID 968);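 further: series mostly up to about 92 µM; 0% = DMSO alone and the full-kill end = tetraoctylammonium bromide at 92 µM; nearly all actives have a fitted effect of over 55% in size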
[15] = qHTS assay for small molecule agonists of the antioxidant response element (ARE) signaling pathway measured by Nrf2-dependant transcriptional activity (AID 720636; active means well fitted curve in the direction sought with a large enough effect in the repeat runs; an effect the other way counts as inactive or inconclusive;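 further: HepG2 cells with an ARE-driven luciferase reporter; % of control where 0% means no effect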)
Summary of the method: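 Cells: ARE-luc HepG2 with Nrf2-responsive luciferase. Medium contained 1% dialyzed FBS. Compound exposure lasted 16 hr at 37 C and 5% CO2, followed by ONE-Glo luciferase detection.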

[16] = qHTS assay for small molecule antagonists of the retinoid-related orphan receptor gamma (ROR-gamma) signaling pathway - cell viability counter screen (AID 720652; active means well fitted curve in the direction sought with a large enough effect in the repeat runs; an effect the other way counts as inactive or inconclusive;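 further: CHO reporter cells with doxycycline-induced ROR-gamma expression; series mostly up to about 92 µM; compound exposure lasted 16 hr before ATP read; on the % scale 0 is the no-effect control and ±100 the full control effect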)
Summary of the method: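 Cytotoxicity is quantified via intracellular ATP (CellTiter-Glo luminescence) in doxycycline-induced CHO ROR response element-luciferase reporter cells treated with compound for 16 hr at 37 C, 5% CO2.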

[17] = qHTS assay for small molecule agonists of the antioxidant response element (ARE) signaling pathway measured by Nrf2-dependant transcriptional activity - cell viability counter screen (AID 720653; active means well fitted curve in the direction sought with a large enough effect in the repeat runs; an effect the other way counts as inactive or inconclusive; further: on the % scale 0 is the no-effect control and ±100 the full control effect); settings: ARE-bla HepG2 viability, CellTiter-Glo ATP luminescence, 16 h; stronger effect = lower value
Summary of the method: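 Cytotoxicity counter screen: intracellular ATP quantified by CellTiter-Glo luminescence in the same ARE-bla HepG2 plates, after 16 h compound exposure and a 2 h beta-lactamase substrate step.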

[18] = qHTS assay for cell viability of HEK293 cells (AID 743288); settings: ATP luminescence (CellTiter-Glo), 18 h, stronger effect = lower value; further: on the % scale 0 is the no-effect control and ±100 the full control effect; nearly all actives have a fitted effect of over 50% in size
Summary of the method: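 Luminescent ATP quantitation served as the viability read-out. Cells (parental HEK293, 2,000/well) received compounds after at least 5 h at 37 C and were exposed for 18 h before a 30 min room-temperature reagent step.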

[19] = qHTS assay for cell viability of the p53RE-bla HCT-116 cell line (AID 743292); further: on the % scale 0 is the no-effect control and ±100 the full control effect; nearly all actives have a fitted effect of over 55% in size
Summary of the method: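 HCT-116 p53RE-bla cells seeded 4,000/well; 5 h at 37 C; compound (DMSO) added; 16 h at 37 C; CellTiter-Glo added, 30 min RT; luminescence read.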

[20] = qHTS assay for small molecule activators of the human pregnane X receptor (PXR) signaling pathway (AID 720659; call rule not given here; further: 0% is about no effect)

Measured: max response

Cc1occc(=O)c1O
inactive: [1] | [2] | [3] | [4] | [5] | [6] | [7] | [8] | [9] | [10] | [11] | [12] | [13] | [14] | [15] | [16] | [17] 5.21% | [18] 0.312% | [19] | [20]

CC1=CC(=O)CC(C)(C)C1(O)/C=C/C(C)=C\C(=O)O (stereo not given)
inactive: [1] | [2] | [3] | [4] | [5] | [6] | [7] | [8] | [9] | [10] | [11] | [12] | [13] | [14] | [15] | [16] | [17] 6.26% | [18] 11% | [19] | [20]
